Screening data: PubChem, National Center for Advancing Translational Sciences (NCATS)
Lassa entry inh: inhibitors of Lassa virus binding or cell entry; AID 540256; Potency, µM (top dose mostly 37.9 µM), for inactives: at the top dose activity change, negative = inhibition, usual class: inhibitors; 300,000 tested, 1.2% active; Lassa virus pseudotype entry inhibition, cell reporter; calls by dose curve; tested in HEK293 cells; note: potency is the fitted concentration of half-maximal effect; nearly all actives have a fitted effect of over 50% in size
Pf growth 96h: P. falciparum growth inhibition at 96 hour, primary screen for plastid delayed-death inhibitors | P. falciparum luciferase reporter growth, 96 h | Potency, µM (series often up to 28.7 µM), for inactives: top-dose activity change, negative = inhibition, actives largely listed as inhibitors | 320,000 tested, 6.9% active; note: potency is the fitted concentration of half-maximal effect
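Plates of compound plus infected erythrocytes (2% hematocrit, 0.05% parasitemia final) incubate 96 hours, 37 C, 5% CO2. Detection reagent added; reduced luminescence from the parasites' luciferase reporter flags inhibition.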
HCV inh: inhibitors of hepatitis C virus infection | Huh7.5.1 HCVcc-Cre infection, luciferase reporter, 44 h | 340,000 tested, 3.4% active | Potency, µM (highest dose often 41.8 µM), inactives show at the highest dose activity change, negative = inhibition, usual class: inhibitors; note: potency is the fitted concentration of half-maximal effect
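Infectious HCV cell culture screen: compound-treated cells (1,000/well, pre-plated 4 h) are infected with HCVcc-Cre at roughly 0.5 moi and grown 44 h. Infection is quantified by luciferase signal after 15 min substrate incubation at room temperature.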
Pf growth 48h: P. falciparum growth inhibition at 48 hours (one generation); P. falciparum luciferase growth in erythrocytes, 48 h; Potency, µM (top dose mostly 28.7 µM), inactives show top-dose activity change, negative = inhibition, usual class: inhibitors; 310,000 tested, 5.9% active; AID 504832; note: potency is the fitted concentration of half-maximal effect
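Compounds are pin-transferred into medium, infected erythrocytes (2% hematocrit, 0.1% parasitemia final) are added, and plates sit one parasite generation at 37 C in 5% CO2. Detection reagent is then added and luminescence measured.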
HCMV inh: blocks human cytomegalovirus replication; HFF cells, HCMV-luciferase reporter, 72 h; hits give low values; activity change, negative = inhibition, % at 57.5 µM; 410,000 tested, 4.5% active; in the data active = activity change below about -60%; inconclusive = no clear call, values can overlap the other calls; inactive = above about -39%
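Human foreskin fibroblasts infected with luciferase-reporter HCMV at MOI 1 PFU/cell, compounds at two doses. Luciferase measured 72 h post infection; normalized to buffer-only basal and Salinomycin (10uM) controls.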
MARV entry inh: blocks Marburg virus binding to or entry into cells; Marburg virus pseudotyped entry inhibition, cell reporter; Potency, µM (titrated, usually from 37.8 µM), inactives show at the highest dose activity change, negative = inhibition, hits mostly inhibitors; 300,000 tested, 1.8% active; AID 540276; calls by dose curve; tested in HEK293 cells; note: potency is the fitted concentration of half-maximal effect
Active calls of the source: *; u = inconclusive; x = no result given; [ ] = remark or other dose. A selection: hits, their analogues and other compounds. The true share with any hit is near 14%. Unless noted, calls come from the whole dose curve; as a rule, active = well fitted inhibition curve with a large enough effect; inconclusive = small, poorly fitted or top-dose-only effect, or another doubt; inactive = no such curve, though single readings can be large or run the other way. % is set by controls: 0 for no effect and ±100 for the full control effect.

SMILES	Lassa entry inh	Pf growth 96h	HCV inh	Pf growth 48h	HCMV inh	MARV entry inh
COc1cc(C)ccc1Oc1ccc([N+](=O)[O-])cc1	u	x	4.3%	x	27.0	-4.0%
COC(=O)CCC(C)C1CCC2C3CCC4CC(O)CCC4(C)C3=CC(=O)C12C (stereo not drawn)	u	x	u	x	-20.6	u
c1coc(-c2nc3nc4ccccc4nc3n2-c2ccc3c(c2)OCCO3)c1	6.9%	u	0.9%	u	-14.4	-14.5%
Cc1ccc(N2C(=O)CC(c3ccccc3F)C3=C2COC3=O)cc1Cl (stereo not drawn)	-9.3%[46.1 µM]	x	x	x	-8.4	-1.8%[46.1 µM]
CCOC(=O)C1CCCN(C(=O)Cn2nc(Cc3cccnc3)c3ccccc3c2=O)C1 (stereo not drawn)	x	7.38µM*	14.7%	x	-3.2	x
COc1ccc(/C=C2/CSC/C(=C/c3ccc(OC)c(OC)c3)C2=O)cc1OC	3.16µM*	x	u	x	-101.2*	3.55µM*
Cc1ccc(S(=O)(=O)N(C)c2cccc3c2S(=O)(=O)N([C@H](C)c2ccccc2)C[C@@H](COCc2ccccc2)O3)cc1	x	x	x	x	-65.5*	x
Cc1nc2c(OCc3ccc(C(F)(F)F)cc3)cccn2c1N(C)CC1CC1	x	x	x	x	-17.3	x
CCOC(=O)N1CCN(C(=O)c2ccc3nc4ccc(Cl)cc4c(=O)n3c2)CC1	u	u	-24.8%	4.9%	-97.2*	u
Cc1ccc(S(=O)(=O)N2CCOCC2)cc1C(=O)N1CCN(c2ccc(C(F)(F)F)cn2)CC1	u	x	10µM*	x	-76.3*	u
Cc1cc(Br)c2nc(-c3cccc(Br)c3)c(Cc3cccc(Cl)c3)n2c1	x	x	x	x	111.3	x
O=C(Nc1ccccc1F)Nc1ccccc1F	x	-15.6%	-7.3%	105.9%	-24.6	x
CCN1CSC(=S)N(Cc2ccccc2)C1	3.9%[46.1 µM]	11.3%	11.2µM*	-0.1%	u	u
Cc1nc2c(OCCOc3ccc(F)cc3)cccn2c1N(C)C(=O)CCC1CCCC1	x	x	x	x	7.2	x
COc1ccc2c(CCNC(=O)CN3C(=O)c4ccccc4C3=O)c[nH]c2c1	11.1%	18.3%	6.2%	-3.9%	-12.7	u
CCn1nc(C(=O)Nc2cc(Cl)ccc2-n2cncn2)c2ccccc2c1=O	-10.7%[46.1 µM]	u	-4.5%	u	-6.9	3.3%
CCc1nnc(NC(=O)c2cccc(S(=O)(=O)N3CCN(C)CC3)c2)s1	x	x	x	x	35.5	x
COc1ccc(CC(=O)Nc2cccc(-c3nnc(-c4cccc(C)c4)o3)c2)cc1OC	u	x	6.31µM*	u	-17.2	u
Cc1cccc(NC(=S)NCc2ccc(F)cc2)c1	u	73.8%	-8.0%	9.9%	-13.1	-11.2%
N/N=C(/C(=O)N1CCN(c2ccccn2)CC1)c1ccccc1I	x	x	x	x	-1.4	x
C=C(C)CSc1cc(C)c(C#N)c2nc3ccccc3n12	u	u	11.2µM*	u	-74.8*	u
CCOc1ccc(S(=O)(=O)N2CCC(C(=O)NCc3ccco3)CC2)cc1C	-17.1%	1.85µM*	-10.2%	u	11.5	-2.0%[46.1 µM]
CCOCCn1ccc2c(OCC(=O)Nc3ccc(C(N)=O)cc3)cccc2c1=O	-7.4%[46.1 µM]	x	x	x	24.7	x
Oc1c(Cl)cc(Cl)cc1/C=N/Nc1ncc(Br)cn1	u	14.7µM*	2.24µM*	0.0928µM*	-94.4*	u
